Laboratory results published in PubChem BioAssay (EPA / NIEHS).
Records with an inconclusive call do not appear. Active and inactive are the calls of the source. The calls were made as follows, unless noted: active = hit-call score of the fitted dose curve at least 0.9, where 1 is the maximum; inactive = score below 0.9.

Assays:
[1] = ATG_NFI_CIS: Attagene CIS-FACTORIAL HepG2 Assay for human Nuclear Factor I (NFI) (AID 2282989); conditions: HepG2 cis-regulatory reporter, NFI response element transcription; actives raise or lower the signal
In short: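 HepG2 cells transiently transfected with cis-element-driven multiplexed reporter transcription units, dosed for 24 h. Reporter mRNA quantified by RT-PCR, fluorescent labelling, HpaI digestion and capillary electrophoresis; bidirectional fit versus DMSO baseline.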

[2] = target: Myc proto-oncogene protein (Homo sapiens) (UniProt P01106); experiment: ATG_Myc_CIS: Attagene CIS-FACTORIAL HepG2 Assay for human Myelocytomatosis (Myc) Proto-Oncogene Transcription Factor (AID 2282990); conditions: HepG2, Attagene cis-reporter transcription factor activity; actives raise or lower the signal
In short: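 Cells of the HepG2 human liver line bear multiple cis-driven reporter transcription units. Reporter mRNA after 24 h exposure is reverse-transcribed, amplified, labelled and resolved by capillary electrophoresis, with gain- or loss-of-signal fitting relative to DMSO.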

[3] = ATG_NRF2_ARE_CIS: Attagene CIS-FACTORIAL HepG2 Assay for human Nuclear Factor Erythroid 2 Related Factor 2 (NFR2) response to Antioxidant Response Elements (ARE) (AID 2282992); conditions: HepG2 Attagene ARE/NRF2 reporter, transcription factor activity; actives raise or lower the signal
In short: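 Cis-factorial assay: transfected HepG2 reporter library, 24 h dosing, mRNA readout via RT-PCR/CE; DMSO-referenced bidirectional analysis.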

[4] = ATG_Oct_MLP_CIS: Attagene CIS-FACTORIAL HepG2 Assay for human Octamer-Binding Transcription Factor (Oct) (AID 2282993); conditions: HepG2 Attagene cis-factorial Oct reporter, mRNA; actives raise or lower the signal
In short: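 HepG2 cells transiently transfected with cis-promoter-driven multiplexed reporter transcription units, dosed for 24 h. Reporter mRNA quantified by RT-PCR, fluorescent labelling, HpaI digestion and capillary electrophoresis; bidirectional fits versus DMSO baseline.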

[5] = target: Cellular tumor antigen p53 (Homo sapiens) (UniProt P04637); experiment: ATG_p53_CIS: Attagene CIS-FACTORIAL HepG2 Assay for human p53 Transcription Factor (AID 2282994); conditions: HepG2 p53 cis-element reporter, Attagene mRNA; actives raise or lower the signal
In short: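 Using HepG2 hepatoma cells carrying cis-acting multiplexed reporters, mRNA induction is detected after a 24 h exposure. Gain- and loss-of-signal responses are fitted relative to DMSO-treated cells.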

[6] = target: human Peroxisome Proliferator-activated Receptor alpha (PPARa), PPARA (gene 5465) (UniProt Q07869); experiment: ATG_PPARa_TRANS: Attagene TRANS-FACTORIAL HepG2 Assay for human Peroxisome Proliferator-activated Receptor alpha (PPARa) (AID 2283001; active = hit-call score of the fitted dose curve at least 0.9, where 1 is the maximum)
In short: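 Read-out is fluorescence of reporter cDNA fragments resolved by capillary electrophoresis after RT-PCR. Human HepG2 liver cells carried transfected PPARa-Gal4 chimera and GAL4-UAS reporter units, treated 24 h; activity scored as increase over DMSO.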

[7] = target: human Retinoic Acid Receptor beta (RARb), RARB (gene 5915) (UniProt P10826); experiment: ATG_RARb_TRANS: Attagene TRANS-FACTORIAL HepG2 Assay for human Retinoic Acid Receptor beta (AID 2283004; active = hit-call score of the fitted dose curve at least 0.9, where 1 is the maximum)
In short: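 Fluorescent capillary-electrophoresis detection of GAL4-UAS reporter mRNA defines the endpoint, with induction over DMSO-treated wells scored as activity. Transiently transfected human hepatoma HepG2 cells expressing exogenous NR–Gal4 proteins are exposed to test chemicals for 24 h.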

[8] = target: Peroxisome proliferator-activated receptor gamma (Homo sapiens) (UniProt P37231); experiment: ATG_PPARg_TRANS: Attagene TRANS-FACTORIAL HepG2 Assay for human Peroxisome Proliferator-activated Receptor-gamma (PPARg) (AID 2283007; active = hit-call score of the fitted dose curve at least 0.9, where 1 is the maximum)
In short: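 HepG2 cells transiently transfected with multiplexed GAL4-UAS reporter units and exogenous chimeric NR-Gal4 proteins; reporter mRNA quantified after 24 h compound exposure by RT-PCR, fluorescent labelling, HpaI digestion and capillary electrophoresis; gain-of-signal fitted versus DMSO baseline.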

[9] = target: Nuclear receptor subfamily 1 group I member 2 (Homo sapiens) (UniProt O75469); experiment: ATG_PXR_TRANS: Attagene TRANS-FACTORIAL HepG2 Assay for human Pregnane X Receptor (PXR) (AID 2283008; active = hit-call score of the fitted dose curve at least 0.9, where 1 is the maximum)
In short: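 Fluorescence intensity of FAM-labelled, HpaI-digested reporter amplicons, separated by capillary electrophoresis, quantifies induction. HepG2 cells with PXR-Gal4 trans-reporter system were exposed 24 h; DMSO defines baseline.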

[10] = target: human Retinoic Acid Receptor gamma (RARg), RARG (gene 5916) (UniProt P13631); experiment: ATG_RARg_TRANS: Attagene TRANS-FACTORIAL HepG2 Assay for human Retinoic Acid Receptor gamma (RARg) (AID 2283009; active = hit-call score of the fitted dose curve at least 0.9, where 1 is the maximum)
In short: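 HepG2 transiently transfected with GAL4-UAS reporter units and chimeric NR-Gal4 constructs; 24 h compound exposure. Reporter mRNA quantified by RT-PCR, FAM labeling, HpaI digestion and capillary electrophoresis; gain-of-signal versus DMSO.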

[11] = target: human RAR-related Orphan Receptor beta (RORb), RORB (gene 6096) (UniProt Q92753); experiment: ATG_RORb_TRANS: Attagene TRANS-FACTORIAL HepG2 Assay for human RAR-related Orphan Receptor beta (RORb) (AID 2283010; active = hit-call score of the fitted dose curve at least 0.9, where 1 is the maximum)
In short: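 HepG2 cells transiently transfected with GAL4-UAS reporter units expressing chimeric NR-Gal4 protein; reporter mRNA measured 24 h after dosing by RT-PCR, 6-FAM labelling and capillary electrophoresis. Gain-of-signal fitted relative to DMSO baseline.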

[12] = target: human Peroxisome Proliferator-activated Receptor delta (PPARd), PPARD (gene 5467) (UniProt Q03181); experiment: ATG_PPARd_TRANS: Attagene TRANS-FACTORIAL HepG2 Assay for human Peroxisome Proliferator-activated Receptor delta (PPARd) (AID 2283002; active = hit-call score of the fitted dose curve at least 0.9, where 1 is the maximum)
In short: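 Cell-based TRANS reporter: HepG2, transient MRTU transfection, 24 h exposure. Readout = reporter mRNA (RT-PCR/CE, 6-FAM). Gain-of-signal fit vs DMSO control.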

[13] = target: Retinoic acid receptor alpha (Homo sapiens) (UniProt P10276); experiment: ATG_RARa_TRANS: Attagene TRANS-FACTORIAL HepG2 Assay for human Retinoic Acid Receptor alpha (RARa) (AID 2283005; active = hit-call score of the fitted dose curve at least 0.9, where 1 is the maximum)
In short: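 Reporter transcripts, measured by RT-PCR with fluorescent labeling and capillary electrophoresis after 24 h dosing, reflect activity of an exogenous human RARa–GAL4 fusion in transiently transfected HepG2. Fitted for increase relative to DMSO.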

[14] = BSK_3C_TissueFactor: BioMAP Diversity Plus: 3C Assay for Tissue Factor Biomarker Activity (AID 2282997); conditions: BioMAP 3C HUVEC, tissue factor biomarker readout; actives raise or lower the signal
In short: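 Endothelial monolayers (human umbilical vein, primary) are dosed, incubated 24 h, and assayed for Tissue Factor by ELISA; DMSO serves as negative control for bidirectional fitting.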

[15] = BSK_3C_uPAR: BioMAP Diversity Plus: 3C Assay for Urokinase-type plasminogen activator receptor (uPAR) Biomarker Activity (AID 2282998); conditions: BioMAP 3C HUVEC, uPAR biomarker ELISA; actives raise or lower the signal
In short: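 Human umbilical vein endothelial primary cells were exposed to test chemical for 24 h. Cell-surface uPAR was then quantified by ELISA, and responses were fitted bidirectionally against DMSO as negative control and baseline.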

[16] = BSK_3C_VCAM1: BioMAP Diversity Plus: 3C Assay for Vascular cell adhesion molecule 1 (VCAM1) Biomarker Activity (AID 2282999); conditions: BioMAP 3C HUVEC, VCAM1 ELISA, cytokine-stimulated; actives raise or lower the signal
In short: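 Endothelial cells from human umbilical vein are treated with test chemical. At 24 h, VCAM-1 is measured by ELISA, and responses in either direction are fitted relative to DMSO.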

[17] = BSK_4H_Eotaxin3: BioMAP Diversity Plus: 4H Assay for Eotaxin 3 Biomarker Activity (AID 2283000); conditions: primary human endothelial cells (HUVEC); actives raise or lower the signal;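 also: CCL26 protein level quantified by ELISA in parallel with SRB cytotoxicity check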
In short: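 ELISA quantitation of CCL26 (Eotaxin-3) protein from chemically dosed human vascular endothelial cells at 24 h; increases and decreases both scored relative to DMSO-treated baseline.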

[18] = read-out: Intercellular Adhesion Molecule 1 (ICAM1), ICAM1 (gene 3383); experiment: BSK_3C_ICAM1: BioMAP Diversity Plus: 3C Assay for Intercellular Adhesion Molecule 1 (ICAM1) Biomarker Activity (AID 2283003); conditions: primary human endothelial cells (HUVEC); actives raise or lower the signal
In short: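 HUVEC primary cells stimulated under 3C conditions; ICAM1 measured by ELISA 24 h after compound dosing. Curves fitted bidirectionally against the DMSO baseline. Overt cytotoxicity checked by SRB staining of parallel cultures.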

[19] = BSK_3C_Proliferation: Cell Proliferation Assessment in the BioMAP Diversity Plus: 3C Assay (AID 2283006); conditions: primary human endothelial cells (HUVEC);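 also: potency may reflect either rise or fall in cell number versus DMSO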
In short: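 Subconfluent HUVEC (3C system) cultured with chemical; relative cell number read at 48 h by sulforhodamine B total-protein staining (0.1% SRB after 10% TCA fixation, 560 nm). Bidirectional fit relative to DMSO.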

Measured: AC50

Retinoic acid receptor alpha (Homo sapiens), sequence (P10276 whole entry, looked up, the tested form may be a part): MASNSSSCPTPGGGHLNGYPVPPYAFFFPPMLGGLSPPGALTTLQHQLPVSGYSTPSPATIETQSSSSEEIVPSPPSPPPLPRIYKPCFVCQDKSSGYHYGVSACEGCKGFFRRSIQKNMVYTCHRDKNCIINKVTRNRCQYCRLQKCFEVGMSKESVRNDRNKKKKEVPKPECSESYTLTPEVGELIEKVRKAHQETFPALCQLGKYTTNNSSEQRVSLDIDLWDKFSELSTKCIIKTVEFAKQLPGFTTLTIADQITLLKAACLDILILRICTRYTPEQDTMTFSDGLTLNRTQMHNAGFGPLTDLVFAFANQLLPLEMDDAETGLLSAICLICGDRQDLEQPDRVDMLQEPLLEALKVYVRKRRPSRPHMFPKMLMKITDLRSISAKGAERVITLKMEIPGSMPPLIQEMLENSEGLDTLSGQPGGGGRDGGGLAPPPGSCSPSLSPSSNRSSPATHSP
human Peroxisome Proliferator-activated Receptor delta (PPARd), PPARD (gene 5467), sequence (Q03181 whole entry, looked up): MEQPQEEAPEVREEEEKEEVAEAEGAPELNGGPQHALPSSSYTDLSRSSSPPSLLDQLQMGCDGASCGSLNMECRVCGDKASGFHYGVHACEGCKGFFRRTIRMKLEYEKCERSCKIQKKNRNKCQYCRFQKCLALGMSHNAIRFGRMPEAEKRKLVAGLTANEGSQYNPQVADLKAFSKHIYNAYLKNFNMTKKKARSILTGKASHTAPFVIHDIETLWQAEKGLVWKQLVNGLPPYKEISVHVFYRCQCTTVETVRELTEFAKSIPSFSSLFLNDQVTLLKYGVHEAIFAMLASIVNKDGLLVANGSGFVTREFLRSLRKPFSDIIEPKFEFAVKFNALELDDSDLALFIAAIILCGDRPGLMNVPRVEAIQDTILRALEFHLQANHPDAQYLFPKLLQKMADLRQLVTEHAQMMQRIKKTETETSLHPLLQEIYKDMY
human RAR-related Orphan Receptor beta (RORb), RORB (gene 6096), sequence (Q92753 whole entry, looked up, the tested form may be a part): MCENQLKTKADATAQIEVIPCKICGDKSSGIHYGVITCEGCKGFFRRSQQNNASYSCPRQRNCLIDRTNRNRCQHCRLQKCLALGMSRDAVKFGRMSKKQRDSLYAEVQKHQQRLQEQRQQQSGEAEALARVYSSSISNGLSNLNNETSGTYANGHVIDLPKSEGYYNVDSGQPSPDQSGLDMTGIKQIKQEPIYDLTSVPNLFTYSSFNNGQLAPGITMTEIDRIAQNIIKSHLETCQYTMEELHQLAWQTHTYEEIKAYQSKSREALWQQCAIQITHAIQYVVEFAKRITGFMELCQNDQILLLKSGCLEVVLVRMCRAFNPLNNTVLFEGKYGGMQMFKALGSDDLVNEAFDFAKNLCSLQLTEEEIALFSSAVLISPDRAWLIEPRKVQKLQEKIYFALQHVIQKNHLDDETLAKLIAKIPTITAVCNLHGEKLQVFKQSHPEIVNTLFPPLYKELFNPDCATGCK
human Peroxisome Proliferator-activated Receptor alpha (PPARa), PPARA (gene 5465), sequence (Q07869 whole entry, looked up, the tested form may be a part): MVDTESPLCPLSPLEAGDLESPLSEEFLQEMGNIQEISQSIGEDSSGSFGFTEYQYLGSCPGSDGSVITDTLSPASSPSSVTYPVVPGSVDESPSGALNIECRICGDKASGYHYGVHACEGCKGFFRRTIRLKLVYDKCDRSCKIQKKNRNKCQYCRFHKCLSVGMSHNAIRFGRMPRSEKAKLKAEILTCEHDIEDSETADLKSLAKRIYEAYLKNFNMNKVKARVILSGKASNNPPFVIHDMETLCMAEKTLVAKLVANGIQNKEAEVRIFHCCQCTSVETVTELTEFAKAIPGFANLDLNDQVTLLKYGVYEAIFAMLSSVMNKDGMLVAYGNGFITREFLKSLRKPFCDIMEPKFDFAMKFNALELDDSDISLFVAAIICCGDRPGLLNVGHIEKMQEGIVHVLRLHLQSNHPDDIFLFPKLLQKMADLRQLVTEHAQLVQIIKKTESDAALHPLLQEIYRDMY
Nuclear receptor subfamily 1 group I member 2 (Homo sapiens), sequence (O75469 whole entry, looked up, the tested form may be a part): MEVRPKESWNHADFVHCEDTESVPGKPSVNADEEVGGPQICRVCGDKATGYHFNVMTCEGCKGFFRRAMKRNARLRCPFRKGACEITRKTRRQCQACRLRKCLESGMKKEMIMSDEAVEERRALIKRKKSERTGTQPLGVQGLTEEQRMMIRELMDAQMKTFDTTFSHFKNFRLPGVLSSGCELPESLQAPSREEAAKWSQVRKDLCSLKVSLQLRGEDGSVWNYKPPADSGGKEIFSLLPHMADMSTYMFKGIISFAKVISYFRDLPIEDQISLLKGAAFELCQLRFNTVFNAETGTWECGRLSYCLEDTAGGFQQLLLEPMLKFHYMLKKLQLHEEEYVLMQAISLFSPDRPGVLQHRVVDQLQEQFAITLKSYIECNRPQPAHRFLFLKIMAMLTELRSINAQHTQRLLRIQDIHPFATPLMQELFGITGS
human Retinoic Acid Receptor beta (RARb), RARB (gene 5915), sequence (P10826 whole entry, looked up, the tested form may be a part): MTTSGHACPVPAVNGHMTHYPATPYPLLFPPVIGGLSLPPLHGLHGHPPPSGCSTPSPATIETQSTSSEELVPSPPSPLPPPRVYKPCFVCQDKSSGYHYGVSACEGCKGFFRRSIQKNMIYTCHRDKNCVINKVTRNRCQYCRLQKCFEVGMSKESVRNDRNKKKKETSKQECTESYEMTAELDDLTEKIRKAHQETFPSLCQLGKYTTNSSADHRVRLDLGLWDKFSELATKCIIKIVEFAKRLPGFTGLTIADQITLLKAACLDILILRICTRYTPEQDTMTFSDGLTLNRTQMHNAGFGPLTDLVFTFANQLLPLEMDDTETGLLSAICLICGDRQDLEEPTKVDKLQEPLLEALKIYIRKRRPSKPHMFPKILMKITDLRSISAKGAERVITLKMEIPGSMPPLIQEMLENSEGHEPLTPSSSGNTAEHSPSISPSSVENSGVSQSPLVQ
Cellular tumor antigen p53 (Homo sapiens), sequence (P04637 whole entry, looked up): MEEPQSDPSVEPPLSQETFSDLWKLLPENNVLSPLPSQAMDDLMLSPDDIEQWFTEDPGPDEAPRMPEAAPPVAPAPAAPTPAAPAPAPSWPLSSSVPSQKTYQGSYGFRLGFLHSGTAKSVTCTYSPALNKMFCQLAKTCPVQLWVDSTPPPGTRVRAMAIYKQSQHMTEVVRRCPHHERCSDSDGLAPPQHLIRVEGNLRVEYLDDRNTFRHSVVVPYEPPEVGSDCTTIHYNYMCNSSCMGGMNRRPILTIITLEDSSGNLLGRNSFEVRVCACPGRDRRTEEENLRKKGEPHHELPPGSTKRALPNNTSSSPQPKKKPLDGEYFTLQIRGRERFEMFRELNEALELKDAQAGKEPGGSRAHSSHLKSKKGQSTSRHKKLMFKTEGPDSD
Myc proto-oncogene protein (Homo sapiens), sequence (P01106 whole entry, looked up): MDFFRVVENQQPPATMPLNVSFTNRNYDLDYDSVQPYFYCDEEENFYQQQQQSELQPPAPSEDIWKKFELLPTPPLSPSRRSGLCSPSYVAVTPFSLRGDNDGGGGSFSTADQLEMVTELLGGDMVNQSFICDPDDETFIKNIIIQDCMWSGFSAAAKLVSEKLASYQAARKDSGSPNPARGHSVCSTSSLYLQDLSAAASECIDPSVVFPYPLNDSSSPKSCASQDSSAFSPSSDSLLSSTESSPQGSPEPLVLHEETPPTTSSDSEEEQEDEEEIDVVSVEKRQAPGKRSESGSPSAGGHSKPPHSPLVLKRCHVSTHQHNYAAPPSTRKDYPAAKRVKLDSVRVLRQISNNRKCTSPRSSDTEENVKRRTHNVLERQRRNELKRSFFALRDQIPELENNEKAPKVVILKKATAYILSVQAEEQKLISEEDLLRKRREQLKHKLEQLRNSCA
human Retinoic Acid Receptor gamma (RARg), RARG (gene 5916), sequence (P13631 whole entry, looked up, the tested form may be a part): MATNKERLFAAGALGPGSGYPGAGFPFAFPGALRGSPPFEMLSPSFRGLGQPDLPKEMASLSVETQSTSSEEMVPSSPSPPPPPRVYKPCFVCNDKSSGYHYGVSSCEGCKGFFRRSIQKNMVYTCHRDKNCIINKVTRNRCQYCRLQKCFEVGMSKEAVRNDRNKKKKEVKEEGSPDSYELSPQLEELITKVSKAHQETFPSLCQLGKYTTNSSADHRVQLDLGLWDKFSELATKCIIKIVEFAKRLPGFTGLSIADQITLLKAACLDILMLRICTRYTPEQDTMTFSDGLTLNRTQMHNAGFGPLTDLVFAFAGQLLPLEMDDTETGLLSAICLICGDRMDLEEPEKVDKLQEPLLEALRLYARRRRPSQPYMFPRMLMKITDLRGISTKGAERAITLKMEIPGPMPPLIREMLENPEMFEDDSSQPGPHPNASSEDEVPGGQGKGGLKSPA

CC1CCC(CO)CC1 (stereo unspecified)
inactive: [1] | [2] | [3] | [4] | [6] | [12] | [7] | [13] | [9] | [11]

CC(C)(C)C1CCCCC1O (stereo unspecified)
inactive: [1] | [2] | [4] | [5] | [12] | [7] | [9] | [10] | [11]

CCCC=O
inactive: [1] | [2] | [4] | [5] | [7] | [13] | [9] | [10] | [11]

CS(=O)(=O)c1ccc([C@@H](CC2CCCC2)C(=O)Nc2cnccn2)cc1Cl
inactive: [5] | [14] | [15] | [16] | [17] | [6] | [12] | [18]
active: [2] 165 µM | [4] 122 µM | [19] 31.6 µM | [9] 3.42 µM
